{"source": "PubChem BioAssay AID720566", "about": "(Broad Institute, 2013)", "note": "Results with a measured potency or affinity are listed apart. Values without a mark were called inactive.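 The calls were made as follows: active = in all runs, an absorbance decrease of 25% or more of the average positive control decrease; inconclusive = runs conflict, with both active and inactive results; inactive = all runs inactive, opposite-direction effects included.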", "data": [{"target": "Protein disulfide-isomerase A6 (Homo sapiens) (UniProt Q15084)", "sequence (Q15084 whole entry, looked up)": "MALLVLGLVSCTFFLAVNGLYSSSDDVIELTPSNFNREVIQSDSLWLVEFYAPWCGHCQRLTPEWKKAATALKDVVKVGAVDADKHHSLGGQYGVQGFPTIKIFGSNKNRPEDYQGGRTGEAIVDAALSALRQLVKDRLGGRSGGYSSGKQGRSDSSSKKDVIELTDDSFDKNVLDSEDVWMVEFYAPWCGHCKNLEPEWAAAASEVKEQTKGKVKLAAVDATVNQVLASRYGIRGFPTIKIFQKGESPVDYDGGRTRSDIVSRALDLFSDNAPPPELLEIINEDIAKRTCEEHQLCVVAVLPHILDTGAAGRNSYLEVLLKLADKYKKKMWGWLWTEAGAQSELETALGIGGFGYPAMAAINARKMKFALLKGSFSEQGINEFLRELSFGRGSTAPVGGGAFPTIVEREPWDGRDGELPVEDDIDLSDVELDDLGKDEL", "experiment": "inhibitors of ERp5-mediated insulin aggregation, dose response, biochemical, turbidity, absorbance 650 nm, cherry-picked samples (AID 720566);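 also: negative values mean less insulin aggregation so ERp5 inhibition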", "settings": "Recombinant ERp5 insulin aggregation; series mostly up to 35 µM; activity change, negative = inhibition: at the top concentration", "units": {"activity change, negative = inhibition": "%"}, "values": [{"compound": "C[C@@H]1CN([C@H](C)CO)S(=O)(=O)c2ccc(-c3ccc(F)cc3)cc2O[C@@H]1CN(C)CC1CC1", "activity change, negative = inhibition": 8.97}, {"compound": "Cc1noc(C)c1NC(=O)N(C)C[C@H]1Oc2ccc(NC(=O)c3ccncc3)cc2C(=O)N([C@H](C)CO)C[C@@H]1C", "activity change, negative = inhibition": -1.12}, {"compound": "CCC1(CC)NC(=O)N(CC(=O)OC(C)C(=O)Nc2ccc(NC(C)=O)cc2)C1=O", "note": "(centres undefined)", "activity change, negative = inhibition": 8.27}, {"compound": "O=C(C[C@@H]1C[C@H]2c3cc(NC(=O)Nc4ccccc4F)ccc3O[C@H]2[C@H](CO)O1)NCC(F)(F)F", "activity change, negative = inhibition": 0.289}, {"compound": "O=C(COC(=O)CCc1nc2ccccc2c(=O)[nH]1)Nc1c(Cl)cccc1C(F)(F)F", "activity change, negative = inhibition": 13.4}, {"compound": "CC(C)CC#Cc1ccc2c(c1)O[C@@H](CN(C)C(=O)c1ccccn1)[C@@H](C)CN([C@@H](C)CO)S2(=O)=O", "activity change, negative = inhibition": -13.4}, {"compound": "CN(C)C(=O)C[C@@H]1C[C@H]2c3cc(NS(C)(=O)=O)ccc3O[C@H]2[C@@H](CO)O1", "activity change, negative = inhibition": -1.45}, {"compound": "O=C(NNC(=O)c1ccc2ccccc2c1)Nc1ccc(F)cc1", "activity change, negative = inhibition": -2.38}, {"compound": "Cc1ccc([C@H]2N[C@]3(CCCN(Cc4ccc(Cl)cc4)C3=O)[C@H]3C(=O)N(C)C(=O)[C@@H]23)cc1", "activity change, negative = inhibition": -3.74}, {"compound": "COCC(=O)N(C)C[C@H]1Oc2cc(C#CC(C)(C)O)ccc2S(=O)(=O)N([C@H](C)CO)C[C@H]1C", "activity change, negative = inhibition": 2.98}, {"compound": "Cc1cc2occ(CC(=O)NNC(=O)c3ccccc3)c2cc1C", "activity change, negative = inhibition": -18.2}, {"compound": "C[C@@H]1CN([C@@H](C)CO)C(=O)c2cc(Br)cnc2O[C@H]1CN(C)Cc1cccc(F)c1", "activity change, negative = inhibition": 1.25}, {"compound": "C[C@@H]1CN([C@@H](C)CO)C(=O)c2cc(NC(=O)Nc3ccc4c(c3)OCO4)ccc2O[C@@H]1CN(C)Cc1ccc(C(=O)O)cc1", "activity change, negative = inhibition": -9.55}, {"compound": "O=C(C[C@H]1C[C@@H]2c3cc(NC(=O)CC4CC4)ccc3O[C@@H]2[C@@H](CO)O1)NCc1ccc(-c2ccccc2)cc1", "activity change, negative = inhibition": -3.76}, {"compound": "CCC(=O)N(C)C[C@H]1Oc2cc(-c3ccc(C#N)cc3)ccc2S(=O)(=O)N([C@@H](C)CO)C[C@@H]1C", "activity change, negative = inhibition": -6.46}, {"compound": "CCCC(=O)N1CC2(C1)CN(C(=O)C1CCCCC1)[C@H](CO)c1[nH]c3cc(OC)ccc3c12", "activity change, negative = inhibition": 3.38}, {"compound": "C[C@@H]1CN([C@H](C)CO)C(=O)c2cc(NC(=O)Nc3ccc(F)cc3)ccc2O[C@H]1CN(C)Cc1ccc(-c2ccccc2)cc1", "activity change, negative = inhibition": 0.559}, {"compound": "COc1ccc(NC(=O)CSc2nnc(NC(=O)C3CC3)s2)cc1OC", "activity change, negative = inhibition": -1.02}, {"compound": "COc1ccc2c3c([nH]c2c1)[C@H](CO)N(Cc1ccccc1Cl)CC31CN(C(=O)C2CC2)C1", "activity change, negative = inhibition": 9.35}, {"compound": "O=C(C[C@@H]1C[C@H]2c3cc(NC(=O)C4CCC4)ccc3O[C@H]2[C@@H](CO)O1)NCC(F)(F)F", "activity change, negative = inhibition": 0.372}, {"compound": "O=C(Nc1ccncc1)C1CCN(S(=O)(=O)c2cccc(C(F)(F)F)c2)CC1", "activity change, negative = inhibition": -7.36}, {"compound": "Cc1noc(C)c1NC(=O)Nc1cccc2c1O[C@H](CN(C)S(=O)(=O)c1ccc(Cl)cc1)[C@@H](C)CN([C@H](C)CO)C2=O", "activity change, negative = inhibition": -8.97}, {"compound": "Cc1ccc2nc(-c3cccc(Br)c3)c(Cc3cccc(Cl)c3)n2c1", "activity change, negative = inhibition": -4.19}, {"compound": "CN(CC(=O)Nc1ccc(F)c(F)c1F)C(=O)c1cc(-c2ccncc2)nc2ccccc12", "activity change, negative = inhibition": 5.55}, {"compound": "C[C@@H]1CN([C@H](C)CO)C(=O)c2cccc(NS(=O)(=O)c3ccc(Cl)cc3)c2O[C@@H]1CN(C)Cc1ccc(C(F)(F)F)cc1", "activity change, negative = inhibition": -7.04}, {"compound": "CCC(=O)Nc1ccc2c(c1)OC[C@H](C)N(Cc1cccnc1)C[C@H](C)[C@H](OC)CN(C)C2=O", "activity change, negative = inhibition": 6.85}, {"compound": "COC(=O)[C@]1(C)N[C@H](CN(C)S(=O)(=O)c2ccc(OC(F)(F)F)cc2)[C@@H]2C(=O)N(C)C(=O)[C@@H]21", "activity change, negative = inhibition": 2.15}, {"compound": "O=C(Cc1ccc(NC(=O)C2CCCN(C(=O)C3CC3)C2)cc1)Nc1cccc(C(=O)N2CCCCC2)c1", "note": "(centres undefined)", "activity change, negative = inhibition": -9.63}, {"compound": "C[C@@H]1CN([C@@H](C)CO)C(=O)Cc2cc(NC(=O)Cc3ccccc3)ccc2O[C@@H]1CN(C)C(=O)Nc1ccc(C(F)(F)F)cc1", "activity change, negative = inhibition": 1.83}, {"compound": "O=C(C[C@@H]1CC[C@@H]2[C@H](COC[C@@H](O)CN2S(=O)(=O)c2ccccc2)O1)NCCN1CCCC1", "activity change, negative = inhibition": 2.02}, {"compound": "C[C@@H]1CN([C@@H](C)CO)C(=O)Cc2cc(NC(=O)Nc3ccc(C(F)(F)F)cc3)ccc2O[C@@H]1CN(C)Cc1ccc(Cl)c(Cl)c1", "activity change, negative = inhibition": 6.89}, {"compound": "C[C@@H]1CN([C@@H](C)CO)C(=O)c2cc(C#CC3(O)CCCC3)cnc2O[C@H]1CN(C)C(=O)Cc1cccnc1", "activity change, negative = inhibition": 3.35}, {"compound": "CCCNC(=O)C[C@H]1C[C@@H]2c3cc(NC(=O)CC4CC4)ccc3O[C@@H]2[C@@H](CO)O1", "activity change, negative = inhibition": -10.3}, {"compound": "COCCNC(=O)c1ccccc1NS(=O)(=O)c1ccc(C)c([N+](=O)[O-])c1", "activity change, negative = inhibition": 25}]}]}
